# Targets with a hit are over-represented here; the source holds about 7,900 in all. About 0.6% of all pairs of compound and target were hits. Unmarked numbers belong to inactive results.
# Columns and labels:
# Assay in all cases: log2 fold change, soluble protein after heating vs DMSO (PISA); higher = thermal stabilisation; K562 cells, 10 uM, 30 min; active = over 0.2 and 3.5 SD of the protein, either way, in both replicates (recomputed)
# erlotinib = compound: C#Cc1cccc(Nc2ncnc3cc(OCCOC)c(OCCOC)cc23)c1 [erlotinib]
# Method in brief: (§1)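 K562 cells (2×10^6 cells/mL) were treated with 10 μM compound for 30 min, and aliquots were heated for 3 min over 48°C-58°C. Pooled aliquots were extracted in PBS with 0.5% NP-40 at 4°C, and the supernatant after 21,000xg for 90 min was measured by TMTpro 16plex LC-MS/MS with channel sums equalised. Reported thermal stability, relative to control samples and from duplicates, is a log2 fold change.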
# [1] = compound: C/C(=N\NC(=O)C1=CC(=CC=C1)S(=O)(=O)N2CCOCC2)/C3=C(C=CC(=C3)Cl)O
# Method in brief: as §1
# [2] = compound: C1=CC(=C(C=C1Cl)C2=NC3=NC=CN=C3C(=N2)NC4=CC=NC=C4)F
# Method in brief: as §1
# [3] = compound: C1=CC(=CC=C1C2=NC3=C(N2)C=C(C=C3)C(=O)N)OC4=CC=C(C=C4)Cl
# Method in brief: as §1
# [4] = compound: C1=CC2=C(C=CC(=C2)/C=C\3/C(=O)NC(=NCC4=CC=CS4)S3)N=C1
# Method in brief: as §1
# [5] = compound: C1=CC2=NC=CN=C2C=C1/C=C/3\C(=O)NC(=O)S3
# Method in brief: as §1
# [6] = compound: C1=CC=C(C=C1)C2=NC(=C(N2)C3=CC=NC=C3)C4=CC(=C(C=C4)Cl)O
# Method in brief: as §1
# [7] = compound: C1=CC=C2C(=C1)C3=NNC4=CC=CC(=C43)C2=O
# Method in brief: as §1
# [8] = compound: C1CCN(C1)C(=O)NC2=CC=CC(=C2)NC3=NC=C(C(=N3)NCCC4=CN=CN4)Br
# Method in brief: as §1
# [9] = compound: C1CN(CCC1(CC2=CC=C(C=C2)Cl)N)C3=NC=NC4=C3C=CN4
# Method in brief: as §1
# Sequence of UniProt P41247 (P41247 whole entry, looked up): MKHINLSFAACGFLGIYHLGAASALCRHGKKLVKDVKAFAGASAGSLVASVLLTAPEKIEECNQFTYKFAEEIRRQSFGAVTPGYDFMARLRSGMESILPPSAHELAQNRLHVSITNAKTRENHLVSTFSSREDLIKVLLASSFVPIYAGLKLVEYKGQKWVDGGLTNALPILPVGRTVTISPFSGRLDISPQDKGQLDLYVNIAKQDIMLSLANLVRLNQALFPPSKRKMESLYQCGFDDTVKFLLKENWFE
# Sequence of UniProt P10644 (P10644 whole entry, looked up): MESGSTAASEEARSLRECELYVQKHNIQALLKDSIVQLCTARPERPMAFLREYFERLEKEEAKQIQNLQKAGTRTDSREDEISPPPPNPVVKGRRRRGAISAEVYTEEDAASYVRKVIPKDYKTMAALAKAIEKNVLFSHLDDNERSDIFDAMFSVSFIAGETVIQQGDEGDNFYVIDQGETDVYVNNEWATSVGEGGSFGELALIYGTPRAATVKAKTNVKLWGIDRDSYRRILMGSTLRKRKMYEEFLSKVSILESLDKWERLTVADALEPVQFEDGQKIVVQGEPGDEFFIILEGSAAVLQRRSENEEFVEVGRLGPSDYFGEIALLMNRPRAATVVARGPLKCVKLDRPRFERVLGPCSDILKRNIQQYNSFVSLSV
# Sequence of UniProt Q8NDX5 (Q8NDX5 whole entry, looked up): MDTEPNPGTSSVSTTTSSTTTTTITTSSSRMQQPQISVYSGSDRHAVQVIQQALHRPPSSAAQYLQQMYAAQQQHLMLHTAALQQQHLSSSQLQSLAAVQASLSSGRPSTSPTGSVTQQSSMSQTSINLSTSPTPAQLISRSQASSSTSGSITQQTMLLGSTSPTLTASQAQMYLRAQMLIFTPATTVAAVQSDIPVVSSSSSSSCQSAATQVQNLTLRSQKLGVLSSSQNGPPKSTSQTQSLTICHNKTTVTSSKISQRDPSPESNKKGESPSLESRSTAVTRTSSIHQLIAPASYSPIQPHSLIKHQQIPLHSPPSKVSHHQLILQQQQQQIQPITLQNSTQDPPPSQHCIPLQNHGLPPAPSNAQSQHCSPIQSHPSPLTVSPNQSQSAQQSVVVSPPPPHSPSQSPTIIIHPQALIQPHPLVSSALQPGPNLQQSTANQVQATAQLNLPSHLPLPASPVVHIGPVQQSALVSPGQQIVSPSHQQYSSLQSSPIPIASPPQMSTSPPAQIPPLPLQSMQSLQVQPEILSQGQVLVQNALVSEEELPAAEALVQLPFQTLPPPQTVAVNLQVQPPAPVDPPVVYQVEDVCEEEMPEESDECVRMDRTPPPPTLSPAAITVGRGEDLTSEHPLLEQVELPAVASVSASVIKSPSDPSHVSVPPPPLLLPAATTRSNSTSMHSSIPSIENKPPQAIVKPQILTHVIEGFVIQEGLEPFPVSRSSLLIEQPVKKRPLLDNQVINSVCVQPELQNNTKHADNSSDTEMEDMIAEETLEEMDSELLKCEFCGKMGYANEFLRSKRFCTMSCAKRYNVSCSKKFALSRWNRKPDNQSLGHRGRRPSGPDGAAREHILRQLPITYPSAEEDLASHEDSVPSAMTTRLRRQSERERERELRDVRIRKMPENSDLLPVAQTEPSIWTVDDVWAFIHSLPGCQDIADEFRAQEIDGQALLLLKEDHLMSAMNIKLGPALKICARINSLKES
# Sequence of UniProt P31321 (P31321 whole entry, looked up): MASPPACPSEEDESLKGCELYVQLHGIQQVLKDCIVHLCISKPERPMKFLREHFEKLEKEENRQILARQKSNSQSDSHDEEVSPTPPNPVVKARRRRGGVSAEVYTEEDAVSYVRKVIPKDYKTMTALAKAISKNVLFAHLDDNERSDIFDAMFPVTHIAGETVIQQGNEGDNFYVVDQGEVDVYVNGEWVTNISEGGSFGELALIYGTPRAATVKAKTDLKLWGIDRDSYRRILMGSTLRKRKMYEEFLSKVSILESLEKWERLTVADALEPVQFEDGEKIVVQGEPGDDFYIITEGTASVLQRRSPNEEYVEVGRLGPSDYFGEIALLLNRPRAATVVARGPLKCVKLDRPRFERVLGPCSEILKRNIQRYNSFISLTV
# Sequence of UniProt Q00577 (Q00577 whole entry, looked up): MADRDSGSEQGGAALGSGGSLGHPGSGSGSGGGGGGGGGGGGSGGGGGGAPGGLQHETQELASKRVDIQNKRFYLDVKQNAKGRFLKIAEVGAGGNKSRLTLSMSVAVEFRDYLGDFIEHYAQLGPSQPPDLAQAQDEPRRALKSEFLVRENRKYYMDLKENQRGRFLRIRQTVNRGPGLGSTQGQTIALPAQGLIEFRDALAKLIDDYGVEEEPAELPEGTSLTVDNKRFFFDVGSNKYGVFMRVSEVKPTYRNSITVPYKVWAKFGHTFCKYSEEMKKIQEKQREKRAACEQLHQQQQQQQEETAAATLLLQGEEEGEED
# Sequence of UniProt O94913 (O94913 whole entry, looked up): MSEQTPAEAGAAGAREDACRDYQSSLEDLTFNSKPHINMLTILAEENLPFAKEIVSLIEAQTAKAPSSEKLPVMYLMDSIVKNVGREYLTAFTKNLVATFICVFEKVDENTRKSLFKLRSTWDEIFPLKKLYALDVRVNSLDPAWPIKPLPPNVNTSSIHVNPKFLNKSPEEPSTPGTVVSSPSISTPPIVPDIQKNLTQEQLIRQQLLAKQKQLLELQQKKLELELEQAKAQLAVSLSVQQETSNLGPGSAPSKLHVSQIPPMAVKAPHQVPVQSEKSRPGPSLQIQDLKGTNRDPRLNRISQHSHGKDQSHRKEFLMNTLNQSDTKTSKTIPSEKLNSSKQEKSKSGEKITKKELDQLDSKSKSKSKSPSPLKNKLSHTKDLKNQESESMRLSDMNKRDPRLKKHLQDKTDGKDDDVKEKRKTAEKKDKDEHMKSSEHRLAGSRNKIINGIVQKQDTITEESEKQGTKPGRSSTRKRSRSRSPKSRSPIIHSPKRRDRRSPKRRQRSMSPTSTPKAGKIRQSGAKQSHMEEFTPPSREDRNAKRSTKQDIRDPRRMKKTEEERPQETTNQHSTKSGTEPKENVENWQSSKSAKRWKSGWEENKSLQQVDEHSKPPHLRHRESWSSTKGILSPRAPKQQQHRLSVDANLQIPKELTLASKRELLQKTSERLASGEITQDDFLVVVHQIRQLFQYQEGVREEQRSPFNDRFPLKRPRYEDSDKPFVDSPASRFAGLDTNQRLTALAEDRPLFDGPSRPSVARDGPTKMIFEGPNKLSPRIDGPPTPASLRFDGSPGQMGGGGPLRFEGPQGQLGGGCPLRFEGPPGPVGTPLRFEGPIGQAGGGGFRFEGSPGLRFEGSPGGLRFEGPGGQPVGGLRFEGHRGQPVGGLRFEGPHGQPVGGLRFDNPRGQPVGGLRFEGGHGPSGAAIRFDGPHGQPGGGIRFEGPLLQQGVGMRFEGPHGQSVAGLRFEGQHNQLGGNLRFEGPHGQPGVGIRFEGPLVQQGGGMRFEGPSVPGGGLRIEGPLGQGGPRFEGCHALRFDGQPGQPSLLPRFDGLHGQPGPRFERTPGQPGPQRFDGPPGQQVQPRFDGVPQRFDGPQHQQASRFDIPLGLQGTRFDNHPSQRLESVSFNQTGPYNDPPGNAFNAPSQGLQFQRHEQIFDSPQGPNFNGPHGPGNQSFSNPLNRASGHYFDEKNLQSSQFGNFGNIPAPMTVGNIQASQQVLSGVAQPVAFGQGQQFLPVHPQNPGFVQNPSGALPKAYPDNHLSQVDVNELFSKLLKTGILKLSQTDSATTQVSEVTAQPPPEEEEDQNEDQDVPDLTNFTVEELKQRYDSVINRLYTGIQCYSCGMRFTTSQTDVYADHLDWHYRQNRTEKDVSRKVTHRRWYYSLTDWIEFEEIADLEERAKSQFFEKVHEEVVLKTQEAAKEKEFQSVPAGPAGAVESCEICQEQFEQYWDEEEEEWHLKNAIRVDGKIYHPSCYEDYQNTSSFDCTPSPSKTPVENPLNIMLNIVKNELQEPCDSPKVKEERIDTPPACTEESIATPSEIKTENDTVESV
# Sequence of UniProt Q9UMR5 (Q9UMR5 whole entry, looked up): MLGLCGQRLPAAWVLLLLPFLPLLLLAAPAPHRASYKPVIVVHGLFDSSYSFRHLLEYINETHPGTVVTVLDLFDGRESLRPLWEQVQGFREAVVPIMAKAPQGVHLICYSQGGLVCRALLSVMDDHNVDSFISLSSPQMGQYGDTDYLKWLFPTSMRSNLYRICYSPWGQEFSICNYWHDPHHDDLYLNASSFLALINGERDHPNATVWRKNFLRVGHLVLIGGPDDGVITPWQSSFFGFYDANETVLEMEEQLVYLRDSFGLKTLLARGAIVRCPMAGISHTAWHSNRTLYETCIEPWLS
# Sequence of UniProt P06454 (P06454 whole entry, looked up): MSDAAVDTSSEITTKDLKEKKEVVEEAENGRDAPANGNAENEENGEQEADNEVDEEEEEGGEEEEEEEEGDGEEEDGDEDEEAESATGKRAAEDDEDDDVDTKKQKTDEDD
# Sequence of UniProt Q9Y478 (Q9Y478 whole entry, looked up): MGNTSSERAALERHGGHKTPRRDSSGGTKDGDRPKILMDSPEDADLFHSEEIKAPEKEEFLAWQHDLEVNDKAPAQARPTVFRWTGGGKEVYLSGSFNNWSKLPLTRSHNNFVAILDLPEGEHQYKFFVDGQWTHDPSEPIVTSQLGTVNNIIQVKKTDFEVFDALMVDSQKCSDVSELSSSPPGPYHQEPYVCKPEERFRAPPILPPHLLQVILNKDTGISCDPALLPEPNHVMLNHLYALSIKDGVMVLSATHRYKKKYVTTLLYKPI
# Sequence of UniProt P17980 (P17980 whole entry, looked up): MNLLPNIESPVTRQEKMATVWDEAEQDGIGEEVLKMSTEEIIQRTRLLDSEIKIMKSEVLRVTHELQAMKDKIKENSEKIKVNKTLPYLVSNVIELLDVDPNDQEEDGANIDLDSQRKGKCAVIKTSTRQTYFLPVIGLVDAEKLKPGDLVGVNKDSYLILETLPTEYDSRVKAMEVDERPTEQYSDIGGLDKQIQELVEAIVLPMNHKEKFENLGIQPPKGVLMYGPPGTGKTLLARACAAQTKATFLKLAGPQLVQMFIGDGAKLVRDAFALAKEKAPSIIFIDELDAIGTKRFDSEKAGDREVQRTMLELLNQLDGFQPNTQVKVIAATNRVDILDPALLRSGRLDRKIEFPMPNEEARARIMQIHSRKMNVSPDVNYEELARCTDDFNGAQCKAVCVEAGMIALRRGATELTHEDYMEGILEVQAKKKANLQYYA
Target,log2 fold change (erlotinib),log2 fold change [1],log2 fold change [2],log2 fold change [3],log2 fold change [4],log2 fold change [5],log2 fold change [6],log2 fold change [7],log2 fold change [8],log2 fold change [9]
PPT2 isoform 3 (UniProt Q9UMR5),0,0.056,0.033,-0.001,-0.026,-0.02,0.038,0.039,-0.012,0.031
PMM2 (UniProt O15305),0.03,-0.034,0.008,-0.02,0.023,0.003,-0.014,-0.019,-0.004,0.05
PURA (UniProt Q00577),-0.244,-0.208,-0.319,0.101,-0.156,0.013,-0.137,-0.051,0.179,-0.102
PSMC3 (UniProt P17980),-0.039,-0.107,-0.037,0.008,-0.059,-0.025,-0.002,-0.001,0.026,-0.004
PPP2R5C isoform 4 (UniProt Q13362),0.036,-0.022,0.218,-0.025,-0.039,-0.004,-0.029,-0.015,0,0.019
PRKAB1 (UniProt Q9Y478),0.043,0.15,0.052,-0.011,-0.06,0.024,0.019,0.026,-0.076,0.068
PRKAR1B (UniProt P31321),-0.027,-0.056,-0.036,0.013,0.205,0.282,-0.006,0.102,0.086,-0.077
PTMA (UniProt P06454),0.06,0.159,0.192,0.005,-0.136,0.006,0.197,0.189,-0.148,0.151
PSMB9 (UniProt P28065),-0.158,-0.633 (active),-0.116,0.113,0.174,-0.142,–,-0.006,–,–
PEX7 (UniProt O00628),0.021,0.034,0.034,0.276 (active),0.08,-0.117,0.039,-0.041,-0.031,0.063
PMPCA (UniProt Q10713),-0.014,0.005,0.064,0.016,0.03,-0.014,0.07,0.065,-0.026,0.011
PRKAR1A (UniProt P10644),0.078,-0.084,-0.037,-0.027,0.116,0.018,0.066,0.139,0.128,-0.017
PCBP2 (UniProt F8VRH0),-0.011,0.07,0.016,-0.099,-0.26,-0.153,–,-0.04,-0.13,0.113
PDE6D (UniProt O43924),-0.094,0.055,-0.082,-0.102,0.078,0.004,–,0.115,0.417,0.028
PDE4DIP (UniProt E9PS60),0.086,–,–,-0.175,–,–,–,–,–,–
PTP4A3 (UniProt O75365),–,–,–,–,–,-0.041,–,–,–,–
PUF60 isoform 2 (UniProt Q9UHX1),–,0.242,–,–,-0.242,0.086,0.05,0.046,-0.148,-0.148
PHC3 isoform 7 (UniProt Q8NDX5),0.08,–,0.24,-0.002,–,0.174,–,–,–,–

Target,log2 fold change (erlotinib),log2 fold change [1],log2 fold change [2],log2 fold change [3],log2 fold change [4],log2 fold change [5],log2 fold change [6],log2 fold change [7],log2 fold change [8],log2 fold change [9]
PCNX1 (UniProt Q96RV3),–,–,0.036,–,–,-0.006,–,–,-0.019,-0.041
PTK2B (UniProt Q14289),0.225,0.063,–,0.059,0.048,0.058,0.008,-0.066,0.025,0.105
PSMC3 (UniProt E9PLG2),–,–,-0.437,–,–,0.151,–,–,0.27,-0.045
PEX5 isoform 4 (UniProt P50542),-0.133,-0.143,-0.036,0.076,0.048,–,0.016,-0.082,0.097,-0.078
PRKD3 (UniProt O94806),0.051,0.373,–,0.013,-0.197,0.034,0.055,-0.507,–,–
PPP2R5B (UniProt Q15173),-0.044,0.039,–,-0.05,-0.003,0.072,–,0.124,–,–
PHRF1 (UniProt Q9P1Y6),-0.161,–,–,0.082,–,–,0.073,–,–,–
PNPLA4 (UniProt P41247),0.426,0.13,–,-0.176,-0.148,0.133,-0.084,0.059,0.108,0.029
PPP2R5C isoform 2 (UniProt Q13362),-0.012,–,–,-0.02,–,-0.011,-0.039,–,–,–
PSMD8 (UniProt K7ERW6),–,–,–,–,–,–,–,–,0.052,-0.148
PMS2CL (UniProt Q68D20),–,–,0.094,–,–,–,-0.023,–,–,–
PRKD2 (UniProt M0R346),–,–,-0.066,–,–,-0.032,–,–,–,–
POGZ (UniProt Q7Z3K3),0.006,0.085,0.044,0.033,-0.172,–,0.023,0.082,0.026,0.115
PCF11 (UniProt O94913),–,0.04,–,–,-0.082,0.111,-0.191,0.083,–,–
PIAS4 (UniProt Q8N2W9),–,–,0.061,–,–,–,-0.214,–,0.129,-0.045
PPP1R12B isoform 6 (UniProt O60237),0.226,–,–,0.001,–,-0.081,–,–,–,–
PKM isoform 2 (UniProt P14618),–,-0.004,0.075,–,-0.005,-0.18,-0.048,0.04,-0.047,0.003
